Results: PubChem BioAssay AID1159580 (chemical genetic matrix, 2015)
About 2,000 (36%) of roughly 5,500 compounds were called active. Another 18% or so got no clear call; they are omitted. Cut-off read from the data, not from the text of the source: active = normalized growth mostly below about 0.91 (no sharp cut-off); inconclusive = no clear call, values can overlap the other calls; inactive = mostly above about 0.92. The list shows a part of the results.

Experiment: chemical genetic growth profiling, strain panel (AID 1159580);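 note: tested at 20 µM; growth read once vehicle control cultures reached saturation at 30 °C; 1 = growth at the plate median or of vehicle wells; lower values mean less growth of the strain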
Conditions: S. cerevisiae deletion strains, growth OD
[1] = locus YDL101C, strain DUN1, hits give low values
[2] = locus YHR030C, strain SLT2, hits give low values

Measured: normalized growth

Cc1ccc(C(=O)O/N=C(/N)CSc2ncccc2C(F)(F)F)cc1
inactive: locus YAR019C, strain CDC15, hits give low values 1 | locus YBL105C, strain PKC1, hits give low values 1.01 | locus YBR135W, strain CKS1, hits give low values 1 | locus YBR136W, strain MEC1, hits give low values 1.01 | locus YBR160W, strain CDC28, hits give low values 1 | locus YDL017W, strain CDC7, hits give low values 1.01 | locus YDL028C, strain MPS1, hits give low values 0.989 | [1] 1 | locus YDL108W, strain KIN28, hits give low values 1 | locus YDL132W, strain cdc53, hits give low values 1.01 | locus YDL214C, strain PRR2, hits give low values 0.991 | locus YDR052C, strain DBF4, hits give low values 1.01 | locus YDR054C, strain cdc34, hits give low values 1.01 | locus YDR226W, strain ADK1, hits give low values 1.02 | locus YDR477W, strain SNF1, hits give low values 0.994 | locus YER123W, strain YCK3, hits give low values 0.995 | locus YER133W, strain GLC7, hits give low values 0.976 | locus YFL009W, strain cdc4, hits give low values 0.994 | locus YFL029C, strain CAK1, hits give low values 1 | locus YFR003C, strain YPI1, hits give low values 1 | locus YFR019W, strain FAB1, hits give low values 0.955 | locus YFR028C, strain CDC14, hits give low values 1.01 | locus YGR040W, strain KSS1, hits give low values 0.998 | locus YGR052W, strain FMP48, hits give low values 1.02 | locus YGR092W, strain DBF2, hits give low values 1 | [2] 0.982 | locus YHR079C, strain IRE1, hits give low values 0.793 | locus YHR082C, strain KSP1, hits give low values 1.19 | locus YHR205W, strain SCH9, hits give low values 0.988 | locus YIL147C, strain SLN1, hits give low values 1.01 | locus YJL095W, strain BCK1, hits give low values 0.887 | locus YJL128C, strain PBS2, hits give low values 0.988 | locus YJL157C, strain FAR1, hits give low values 0.997 | locus YJR016C, strain ILV3, hits give low values 1.01 | locus YJR066W, strain TOR1 (second series), hits give low values 0.975 | locus YJR066W, strain TOR1, hits give low values 1.16 | locus YKL048C, strain ELM1, hits give low values 0.991 | locus YKL067W, strain YNK1, hits give low values 0.996 | locus YKL101W, strain HSL1, hits give low values 1 | locus YKL193C, strain SDS22, hits give low values 1.01 | locus YKL203C, strain TOR2, hits give low values 1.07 | locus YLR133W, strain CKI1, hits give low values 1 | locus YLR403W, strain SFP1, hits give low values 0.976 | locus YML070W, strain DAK1, hits give low values 0.988 | locus YMR001C, strain CDC5, hits give low values 1.01 | locus YMR205C, strain PFK2 (second series), hits give low values 0.993 | locus YMR277W, strain FCP1, hits give low values 1.01 | locus YNL006W, strain LST8, hits give low values 1.01 | locus YNL020C, strain ARK1, hits give low values 1 | locus YNL161W, strain CBK1, hits give low values 1.01 | locus YNL183C, strain NPR1, hits give low values 0.951 | locus YNL207W, strain RIO2, hits give low values 1.02 | locus YNL222W, strain SSU72, hits give low values 1 | locus YNL307C, strain MCK1 (second series), hits give low values 1.01 | locus YOL078W, strain AVO1, hits give low values 1 | locus YOL136C, strain PFK27, hits give low values 0.994 | locus YOR061W, strain CKA2, hits give low values 0.982 | locus YOR119C, strain RIO1, hits give low values 1.02 | locus YOR231W, strain MKK1, hits give low values 0.821 | locus YOR329C, strain SCD5, hits give low values 1.01 | locus YPL031C, strain PHO85, hits give low values 1 | locus YPL153C, strain RAD53, hits give low values 0.984 | locus YPL204W, strain HRR25, hits give low values 0.994 | locus YPL209C, strain IPL1, hits give low values 1.01 | locus YPL256C, strain CLN2, hits give low values 0.884 | locus YPR025C, strain CCL1, hits give low values 1 | locus YPR106W, strain ISR1, hits give low values 1.01 | locus YPR111W, strain DBF20, hits give low values 1 | strain NNK1, hits give low values 1.02 | strain TSCII, hits give low values 1.01
active: locus YLR113W, strain HOG1, hits give low values 0.828

CC(C)(C)C(=O)N1CCN(c2ncccc2C(F)(F)F)CC1
inactive: locus YAL013W, strain DEP1, hits give low values 0.988 | locus YBR229C, strain ROT2, hits give low values 0.983 | locus YCL061C, strain MRC1, hits give low values 0.998 | [1] 0.977 | locus YDL134C, strain PPH21, hits give low values 0.967 | locus YDR150W, strain NUM1, hits give low values 0.983 | locus YEL061C, strain CIN8, hits give low values 0.96 | locus YGR078C, strain PAC10, hits give low values 0.979 | [2] 0.853 | locus YHR087W, strain rtc3, hits give low values 0.973 | locus YJR043C, strain POL32, hits give low values 0.997 | locus YJR075W, strain HOC1, hits give low values 0.983 | locus YLR039C, strain RIC1, hits give low values 0.914 | locus YLR058C, strain SHM2 (second series), hits give low values 0.989 | locus YLR085C, strain ARP6, hits give low values 0.941 | locus YLR262C, strain YPT6, hits give low values 0.865 | locus YML094W, strain GIM5, hits give low values 0.939 | locus YMR219W, strain ESC1, hits give low values 0.99 | locus YMR263W, strain SAP30, hits give low values 1.02 | locus YNL153C, strain GIM3, hits give low values 0.992 | locus YNL298W, strain CLA4 (second series), hits give low values 0.966 | locus YNL322C, strain KRE1, hits give low values 0.974 | locus YNR030W, strain Alg12, hits give low values 0.963 | locus YOL006C, strain TOP1, hits give low values 0.871 | locus YPL055C, strain LGE1, hits give low values 0.959 | locus YPL241C, strain CIN2, hits give low values 0.999 | locus YPR135W, strain CTF4, hits give low values 0.787
